High-throughput results: PubChem, several laboratories
AI-2 QS modul = Vibrio harveyi AI-2 quorum sensing modulators, primary screen, JMH597 strain, luminescence/OD600 ratio. Vibrio harveyi JMH597 AI-2 luminescence/OD600 ratio, 9 h; active compounds read low; strain lacks LuxN and CqsS sensors; 0 = neutral-control median. activity change, % at 7.5 µM. 300,000 tested, 0.4% active; in the data active = activity change below about -75%, passing the limit was not always enough; inconclusive = no clear call, values can overlap the other calls;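 note: luminescence divided by OD600 gain over 9 h not by final OD600 alone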
CHT PAM = CHT positive allosteric modulators, primary screen, cell-based, membrane potential dye, choline EC20. High affinity choline transporter 1 (Homo sapiens), Q9GZV3. CHT-expressing cells; active compounds read high; LV-AA mutant CHT in HEK293 cells. B-score at 10 µM. 310,000 tested, 0.49% active. AID 488977, 2010;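 active = initial fluorescence not abnormally high and integrated response B-score, plate-corrected, over 3 SD above library mean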
PREPL inhibitor = PREPL enzyme inhibitors, primary screen, biochemical, fluorescence polarization; AID 2751, 2010; 320,000 tested, 0.68% active; inhibition, % at 5.96 µM; Prolyl endopeptidase-like (Homo sapiens), Q4J6C6; recombinant PREPL, fluorescence polarization activity-based probe; in the data active = inhibition above about 43%;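 note: 0% = enzyme with DMSO and 100% = wells lacking enzyme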
CHT block = inhibitors of human choline transporter CHT. AID 488975, 2010. 310,000 tested, 0.86% active. High affinity choline transporter 1 (Homo sapiens), Q9GZV3. CHT-expressing cells, membrane potential dye, choline response; active compounds read low. B-score at 10 µM;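 active = B-score over 3 SD under the library average, and starting fluorescence ratio not unusually high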;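 note: choline stimulus applied at its EC90 after an EC20 pre-addition; B-score computed on integrated fluorescence ratio after choline addition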
ALR H2O2 inh = inhibitors of human ALR sulfhydryl oxidase, primary screen, biochemical, H2O2 detection, HRP-luminol luminescence, single point; FAD-linked sulfhydryl oxidase ALR (Homo sapiens), P55789; purified ALR, DTT oxidation; AID 485317, 2010; inhibition, % (concentration not given with the values); 290,000 tested, 3.8% active;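 active = mean replicate inhibition above about 79%, with every replicate also reaching it, limit read from the data; inconclusive = only one of the two criteria met; inactive = mean below limit and not every replicate reaching it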
Target sequence (P55789 whole entry, looked up): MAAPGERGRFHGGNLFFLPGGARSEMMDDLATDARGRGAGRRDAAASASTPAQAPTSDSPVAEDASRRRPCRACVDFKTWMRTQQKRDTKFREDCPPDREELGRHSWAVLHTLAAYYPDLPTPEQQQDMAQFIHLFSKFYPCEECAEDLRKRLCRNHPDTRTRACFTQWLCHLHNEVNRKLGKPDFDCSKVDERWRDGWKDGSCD
CHT act confirm = CHT activators, confirmation, cell-based, membrane potential dye, duplicate | shares compounds with CHT PAM | 2,500 tested, 91% active | AID 504833, 2011 | activation, % at 10 µM | CHT-expressing cells, membrane potential dye fluorescence (FDSS); % of choline EC20–EC90 response window; HEK293 expressing CHT LV-AA mutant; choline added at its EC20;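 active = primary screen active, with duplicate mean activation above negative control mean plus 3 SD, cut at about 11% in these data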
HEK293 MP dye = membrane potential response in parental HEK293 cells, counter-screen for CHT activator project, cell-based, membrane potential dye | shares compounds with CHT PAM | membrane potential dye fluorescence (FDSS); measured after EC20 choline addition | ratio readout change at 10 µM, hits read low | 2,500 tested, 62% active | AID 623908, 2012;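 active = duplicate-averaged ratio beyond 3 SD from buffer wells, up or down, though filed actives are nearly all decreases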
Active calls of the source: *; i = inactive; u = inconclusive; x = not tested or not shown. This is a sample that favours compounds with a hit; in the whole collection about 5% have one here.

SMILES	AI-2 QS modul	CHT PAM	PREPL inhibitor	CHT block	ALR H2O2 inh	CHT act confirm	HEK293 MP dye
O=C1/C(=C/c2ccc(O)c([N+](=O)[O-])c2)SC(=S)N1Cc1ccccc1	-12	i	-6	i	0	x	x
CCC(C)N1CCC2(CC1)N=c1c(c3c4c5c(C)c(O)c3c(O)c1=NC(=O)C(C)=CC=C[C@H](C)[C@H](O)[C@@H](C)[C@@H](O)[C@@H](C)[C@H](OC(C)=O)[C@H](C)[C@@H](OC)C=CO[C@@](C)(O5)C4=O)N2 (stereo partly specified)	x	i	7	i	-25	22*	-42*
CCOc1ccc(N(CC(=O)Nc2cccc(Br)c2)S(C)(=O)=O)cc1	-13	i	-52	i	-17	x	x
Cc1cc(NC(=O)CCCSc2nc(-c3ccco3)cc(C(F)(F)F)n2)n(-c2ccccc2)n1	7	i	10	i	-30	15*	i
Cc1cc[n+](Cc2ccc([N+](=O)[O-])cc2)cc1	12	i	-5	i	x	x	x
Cc1cc(N2CCOCC2)nc2cc(O)ccc12	28	9.2*	4	i	55	74*	-45*
COc1ccc(OC)c(NC(=O)c2c(NC(=O)CCC(=O)O)sc3c2CCCCC3)c1	21	i	6	i	59	x	x
O=C(COC(=O)c1cc[n+]([O-])cc1)Nc1ccc(Cl)cc1[N+](=O)[O-]	-6	i	-7	i	-54	20*	-44*
Cc1ccc[n+](CC(=O)Nc2ccc([N+](=O)[O-])cc2Cl)c1	1	i	2	i	-15	x	x
CCCC(=O)N/C(N)=N/c1nc(C)c2ccccc2n1	27	i	0	i	1	36*	-46*
CN1CCCC(n2nc(Cc3ccc(Cl)cc3)c3ccccc3c2=O)CC1 (stereo unspecified)	8	i	8	i	-2	44*	-30*
CCOC(=O)CSc1ccc2nnc(-c3ccncc3)n2n1	15	i	3	i	-2	12*	-33*
Cc1cc(N2CCOCC2)nc2ccc(NC(=O)CCC(=O)N3CCCC(C)C3)cc12 (stereo unspecified)	12	i	12	i	-8	41*	-36*
COc1ccc(Cl)cc1C(=O)NNC(=O)CCNS(=O)(=O)c1ccccc1	x	x	14	x	-3	x	x
NC(N)=Nc1nc(-c2ccccc2)c2ccccc2n1	30	8.1*	-10	i	-1	24*	-52*
Cc1cccn2c(=O)c(C=C(C#N)C#N)c(N3CCN(C)CC3)nc12	19	8.5*	-1	i	-6	56*	-65*
CCCC(c1nnnn1CS(=O)(=O)c1ccc(C)cc1)N1CCN(c2ccccc2)CC1 (stereo unspecified)	35	7*	-132	i	4	14*	i
COc1cc(COC(=O)c2cnc(C)cn2)c(OC)cc1Br	23	i	-5	i	-2	x	x
Cc1cc(/C=C2/C(=O)NN(c3ccccc3)C2=O)c(C)n1-c1ccc(O)cc1	22	i	5	i	52	x	x
CCOC(=O)c1sc2ncnc(N3CCN(CC)CC3)c2c1C	14	i	-1	i	-1	45*	-43*
COc1c(O)c(=O)n2c3ccccc3c3ccnc1c32	26	i	5	i	98*	41*	i
O=S(=O)(c1ccc2nc(N3CCN(c4ccc(F)cc4)CC3)ccc2c1)N1CCCCC1	22	i	11	i	-5	x	x
CCn1c(NCc2cc(OC)ccc2OC)nc2ccccc21	13	i	-17	i	4	x	x
CCC(C)(C)n1nnnc1C(c1cc(OC)ccc1OC)N1CCN(Cc2ccccc2)CC1 (stereo unspecified)	4	7.6*	22	i	-2	35*	i
COc1cccc(N2CCN(C(=O)c3ccc(CS(=O)c4ccccc4Cl)o3)CC2)c1 (stereo unspecified)	13	i	26	i	63	50*	i
SMILES	AI-2 QS modul	CHT PAM	PREPL inhibitor	CHT block	ALR H2O2 inh	CHT act confirm	HEK293 MP dye
Cc1cc(C)n2[nH]c(=O)c(N=Nc3cccc(C(F)(F)F)c3)c2n1	10	7.2*	9	i	6	37*	-74*
Cc1ccc(SCC(=O)c2ccc(CC(=O)O)s2)cc1	7	i	20	i	x	x	x
CCN(CC)c1nc2c(c(=O)[nH]c(=O)n2C)n1Cc1ccccc1	4	i	2	i	3	x	x
CCc1cccc(C)c1NC(=O)CN(C)Cc1ccc(Br)cc1	8	i	-9	i	-55	24*	i
Cc1ccc2ccc3cccnc3c2n1	45	6.9*	5	i	x	55*	-73*
Cn1c(C(=O)Nc2ccc(Cl)cc2)cc2cc(Cl)ccc21	29	i	-2	i	-3	x	x
COc1ccccc1N1CCN(CCCC(=O)c2ccc(F)cc2)CC1	-2	i	-3	i	64	x	x
Cc1cccc(S(=O)(=O)c2c(C)cc(C)nc2Cl)c1	23	i	5	i	-3	x	x
Cc1cccc(Oc2nc(CN3CCOCC3)nc3sc4c(c23)CCCC4)c1	8	i	17	i	9	35*	i
Cn1nnc2c[n+](CC(=O)c3ccc(Cl)cc3)cc(Br)c21	12	i	28	i	91*	59*	-89*
NNC(=O)c1ccc(-c2cccc([N+](=O)[O-])c2)o1	4	i	23	i	-4	15*	-23*
COc1ccc(-c2nnc3ccc(SCC(N)=O)nn23)cc1OC	87	i	6	i	-6	31*	-31*
Cc1ccc(S(=O)(=O)/N=C2/NC(=O)/C(=C/c3ccc(Br)o3)S2)cc1	68	i	-7	i	54	x	x
O=C(NC1CCCCC1)C(c1ccncc1)N(C(=O)Cc1cccs1)c1ccccc1 (stereo unspecified)	36	i	-1	i	-8	x	x
Cc1cccnc1NC(=O)/C=C/c1ccc2c(c1)OCO2	16	i	-3	i	-7	44*	-40*
CC(=O)N1CCN(S(=O)(=O)c2cccc(C(=O)Nc3ccc(F)c(F)c3)c2)CC1	26	i	9	i	0	x	x
COC(=O)c1ccccc1C(=O)N(c1ccccc1)c1ccccc1	18	i	-6	i	-30	x	x
COc1cc(NC(=O)c2cccs2)c(OC)cc1NC(=O)CCC(=O)Nc1ccc(C)cc1	8	i	10	i	x	x	x
